Screening data deposited in PubChem by National Center for Advancing Translational Sciences (NCATS).
ALDH1A1 block = ALDH1A1 (human) enzyme inhibition. AID 1030. Potency, µM (titrated, usually from 75.3 µM), without a hit: at the top dose activity, negative = inhibition, hits mostly inhibitors. Purified ALDH1A1, NADH fluorescence, propionaldehyde substrate. 220,000 compounds, 7.3% hits. P00352; active = well fitted inhibition curve with a large enough effect, not every such curve was filed as active; inconclusive = small, poorly fitted or top-dose-only effect, or another doubt; inactive = no such curve, though single readings can be large or run the other way;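 also: plate controls were no enzyme wells and a reference inhibitor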
RORg inh = blocks mouse ROR gamma transcriptional activity | 310,000 compounds, 5.4% hits | P51450 | AID 2551 | Drosophila S2 Gal4-RORgamma UAS-luciferase reporter, 20 h | Potency, µM (top dose mostly 53.6 µM), inactives show at the highest dose activity change, negative = inhibition, hits mostly inhibitors; also: nearly all actives have a fitted effect of over 60% in size
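Read-out: Photinus luciferase luminescence; inhibitors lower reporter signal. Insect Schneider cells with Gal4-ROR gamma fusion under metallothionein promoter, UAS reporter; 700 uM final copper sulfate induction, 20 hr, ambient temperature.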
PLK1 PBD inh = inhibitors of human PLK1 polo-box domain binding; P53350; Plk1 PBD binding of FITC phosphopeptide, fluorescence polarization; Potency, µM, without a hit: max response, negative = inhibition, hits mostly inhibitors; 360,000 compounds, 2.8% hits; also: series mostly up to about 57 µM; nearly all actives have a fitted effect of over 65% in size
Target sequence (P53350 whole entry, looked up, the tested form may be a part): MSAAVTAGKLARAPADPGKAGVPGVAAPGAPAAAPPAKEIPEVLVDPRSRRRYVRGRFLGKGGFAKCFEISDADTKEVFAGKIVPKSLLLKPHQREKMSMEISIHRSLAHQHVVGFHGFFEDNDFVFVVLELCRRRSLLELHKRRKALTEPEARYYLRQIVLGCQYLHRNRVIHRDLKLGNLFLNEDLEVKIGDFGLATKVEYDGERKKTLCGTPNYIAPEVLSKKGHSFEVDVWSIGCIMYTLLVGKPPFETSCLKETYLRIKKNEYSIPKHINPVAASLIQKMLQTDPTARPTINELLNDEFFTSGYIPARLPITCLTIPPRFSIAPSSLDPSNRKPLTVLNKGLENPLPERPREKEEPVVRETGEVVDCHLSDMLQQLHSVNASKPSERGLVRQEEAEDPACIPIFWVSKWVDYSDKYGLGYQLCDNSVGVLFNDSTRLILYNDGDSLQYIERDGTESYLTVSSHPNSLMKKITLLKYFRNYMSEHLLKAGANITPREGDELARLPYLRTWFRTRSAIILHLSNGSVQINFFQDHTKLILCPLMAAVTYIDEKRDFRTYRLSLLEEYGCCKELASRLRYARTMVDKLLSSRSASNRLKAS
Gal4-VP16 FLuc = inhibits Gal4-VP16 luciferase reporter, ROR gamma counter-screen. Drosophila S2 Gal4-VP16 UAS-luciferase, luminescence, 20 h. Potency, µM (top dose mostly 53.6 µM), for inactives: at the highest dose activity, negative = inhibition, hits mostly inhibitors. 310,000 compounds, 3.5% hits. AID 2546;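 also: Gal4-VP16 expression switched on by copper sulfate through the metallothionein promoter; nearly all actives have a fitted effect of over 50% in size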
Sfp PPTase inh = Sfp phosphopantetheinyl transferase inhibition. Potency, µM, for the others: largest response in the series, negative = inhibition, hits mostly inhibitors. 310,000 compounds, 3.5% hits. Biochemical Sfp PPTase activity, qHTS. AID 1490;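 also: the enzyme is Sfp with the accession as filed and its product quenches rhodamine fluorescence; 0% = enzyme reaction without inhibitor and -100% = no enzyme wells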
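Reaction rates are the 30-min fluorescence difference (ex 525, em 598 nm) in wells containing 15 nM Sfp, 5 uM rhodamine-CoA and 12.5 uM BHQ-2-YbbR at pH 7.6 with 10 mM MgCl2.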
Numbers without * were called inactive; ? = inconclusive; · = no result shown; [ ] = remark or other dose. This is a sample that favours compounds with a hit; in the whole collection about 12% have one here. Unless noted, calls follow the shape of the dose curve; as a rule, active = well fitted curve in the direction sought with a large enough effect; inconclusive = small, poorly fitted or top-dose-only effect, or another doubt; inactive = no such curve, though single readings can be large; an effect the other way counts as inactive or inconclusive. Unless noted, % is scaled to controls: 0 for no effect and ±100 for the full control effect; potency is read from the fitted curve at half-maximal effect.

SMILES	ALDH1A1 block	RORg inh	PLK1 PBD inh	Gal4-VP16 FLuc	Sfp PPTase inh
CCCc1nnc(NC(=S)Nc2ccccc2)s1	?	0.63µM*	-20%	0.63µM*	8%
COc1cccc(-n2c(CN3CCN(c4ccccn4)CC3)nc3ccc([N+](=O)[O-])cc3c2=O)c1	?	16%	-7%	3%	14µM*
COc1ccc(C[C@@](C)(N)C(=O)O)cc1OC	-13%[20.9 µM]	-8%[2.98 µM]	·	3%[17 µM]	-22%
Clc1ccc(-c2cc3nc(NCc4cccc(Cl)c4)ccn3n2)cc1	·	·	-25%	·	·
O=C(NCCCN1CCCC1=O)c1ccc2c(=O)n(-c3ccc(F)cc3)c(=S)[nH]c2c1	14µM*	-3%	·	-10%	-6%
CC(=O)N1N=C2/C(=C/c3ccccc3)CCCC2C1c1ccccc1 (centres undefined)	?	11%	27µM*	-26%	-19%
Cc1cccc(-c2cc(C(=O)NCc3ccccn3)c3ccccc3n2)c1	?	1%	0%	-3%	-8%
COC(=O)c1sccc1NC(=S)N(C)C1CCCCC1	0.35µM*	?	-2%	-5%	-21%
COc1cc(OC)cc(C(=O)OCC(=O)NC2CCCCCCC2)c1	·	·	-15%	·	·
CC#CCN1c2ccccc2[C@]23C[C@@H](C(=O)OC)N(S(=O)(=O)c4ccc([N+](=O)[O-])cc4)C2=NC(C(=O)OC)=C(C(=O)OC)[C@H]13	16%[13.5 µM]	·	·	·	1%
O=C(CNC(=O)c1cccc(Br)c1)N/N=C/c1cc(Br)cc(Br)c1O	7%	2.5µM*	9%	13µM*	-8%
O=C(Nc1cccc2cccnc12)c1csc([C@@H]2O[C@H](CO)[C@H](O)[C@H](O)[C@H]2O)n1	·	·	0%	·	·
CC(=O)Nc1ccc(SC[C@H](Cc2ccccc2)N2CC[C@@H](C(C)(C)C)CCC2=O)cc1	·	·	9.5µM*	·	·
C/C(=N\NC(=S)NC1CCCCC1)c1cccc(Br)c1	?	2.2µM*	-12%	1µM*	41%
COc1ccc(/C=N/n2cnc3c([nH]c4ccc(Br)cc43)c2=O)cc1CN1CCOCC1	11%	2%	-2%	?	11%
COC(=O)C1=C(C)N(Cc2ccccc2)C(=NCc2ccco2)N[C@H]1c1ccc(Br)cc1	·	?	·	?	-7%
CN(C)CN1CSC(=S)N(CN(C)C)C1	4µM*	·	·	·	·
CC(C)Nc1nc(NNc2nc(Cl)nc(NC(C)(C)C)n2)nc(NC(C)C)n1	·	0.4µM*	-9%	1.8µM*	3%
CO[C@@H]1COC(=O)CC=C[C@@H](C)[C@@H]2C=C[C@H](O)[C@@H](COC(=O)[C@H](C)NC(=O)CC=C[C@H]1C)O2	1%[13.5 µM]	7%[10 µM]	·	-12%[10 µM]	8%
CCOC(=O)c1cc2c(=O)n3ccccc3nc2n(Cc2ccco2)c1=NC(=O)c1ccccc1OCC	?	8%	-8%	-10%	45µM*
Cc1ccccc1C(=O)NC(C(=O)Nc1nc2c(s1)CCCC2)C(C)C (centres undefined)	8%	?	1%	20µM*	3%
COc1ccc(N2C(=O)/C(=C/c3cccnc3)NC2=S)cc1	4%	-14%	2%	0%	-4%
N#CCCn1cc(C(=O)CN2C(=O)C(=O)N(C3CCCC3)C2=O)c2ccccc21	·	·	-12%	·	·
COc1cccc(C(=O)N2CCC[C@@H]2C(=O)N2CCC[C@H]2C(=O)NCc2ccncc2)c1	·	·	2%	·	·
COc1ccc(/C=C/C(=O)NC(=S)NCC2CCCO2)cc1 (centres undefined)	?	1µM*	0%	-3%	13%
SMILES	ALDH1A1 block	RORg inh	PLK1 PBD inh	Gal4-VP16 FLuc	Sfp PPTase inh
c1ccc2[nH]c(NN=C3CCCCCC3)nc2c1	?	11µM*	-18%	?	21%
O=C(CSc1nnc(-c2ccccc2)c(-c2ccccc2)n1)N1CCc2ccccc21	?	3.2µM*	-2%	5%	-19%
COCCn1c(=O)c(-c2ccc(OC)cc2)nc2cnc(OCc3ccccc3)nc21	?	-3%	·	0%	29%
C/C(=N\NC(=O)c1cc(-c2ccncc2)nc2ccccc12)c1ccc(N2CCOCC2)cc1	12%	-38%	30µM*	-1%	5%
COc1cccc(C2C(C#N)=C(N)Oc3cc(C)n(Cc4ccco4)c(=O)c32)c1 (centres undefined)	-15%	-22%	-3%	-4%	7.9µM*
Cc1cccc(S(=O)(=O)NC(=O)C2(C)CCN2C(=O)c2ccccc2)c1 (centres undefined)	·	·	-3%	·	·
CCN1C(=O)/C(=C\N(C(C)=O)c2ccccc2)OC1=S	4%	7.9µM*	-19%	10µM*	-11%
CCOC(=O)c1c(-c2ccc(OC)cc2)csc1/N=C/C1=C(O)CCCC1=O	2.2µM*	?	4%	?	-14%
O=[N+]([O-])c1ccc(CSc2ncnc3c2ncn3[C@@H]2O[C@H](CO)[C@H](O)[C@H]2O)cc1	-5%	·	·	·	·
Cn1ncc2c(NNC(=O)c3ccc(Cl)cc3Cl)ncnc21	11%	6.3µM*	-15%	7.1µM*	-8%
Cc1ccc(S(=O)(=O)NCCSc2nnnn2-c2ccccc2)cc1	1µM*	22%	-11%	-16%	1%
C=C(C)CNC(=S)N/N=C/c1ccc(N2CCOCC2)cc1	?	2µM*	1%	5µM*	0%
Cc1ccccc1-c1cnc(C(O)c2c(C)ccc3ccccc23)[nH]1 (centres undefined)	·	·	-2%	·	·
COc1ccccc1NS(=O)(=O)c1ccc(NC(C)=O)cc1	9%	16%	-4%	-6%	-3%
CCN(CC(=O)Nc1cccc(S(=O)(=O)N2CCCC2)c1)CC(=O)Nc1ccccc1OC	-3%	11µM*	-7%	-3%	9%
C=CCN1C(c2ccccc2)=CS/C1=C(\C#N)c1nnc2n1CCCCC2	18µM*	-16%	-17%	3%	63µM*
CC(C)NC(=O)CC(c1ccccc1)c1cc(Br)ccc1O (centres undefined)	2%	20%	-12%	-9%	100µM*
COc1ccc(S(=O)(=O)N2CCCC(C(=O)NCCC(C)C)C2)cc1 (centres undefined)	-1%	6%	24µM*	1%	-5%
Cc1cc(C)c(NC(=S)NCCCSC2CCCCC2)c(C)c1	?	2µM*	24µM*	?	45µM*
CC1(C)COCN1COC1CCCCC1	4%[13.5 µM]	·	·	·	·
COc1ncc2nc(CCc3ccccc3)c(=O)n(Cc3cccs3)c2n1	-18%	1%	·	5%	?
COc1ccc(OC)c(/C=N\NC(=O)c2cc3c(ccc4ccccc43)o2)c1	·	-36%	-2%	-13%	2%
O=C(Nc1nc(-c2ccccn2)cs1)C1CCCC1	?	8.9µM*	?	?	?
O=C(CSc1nnc(CNc2ccccc2)o1)c1ccc2c(c1)OCCO2	14µM*	9%	-26%	3%	-7%
